# What was measured:
# Experiment in all cases: DAPPL (digital affinity profiling via proximity ligation, sequencing); 10 mM Tris-HCl pH 7.5, 50 mM NaCl, 1 mM DTT, 4% glycerol, room temperature, 30 min; GST-TFs on glutathione beads, 16-mer random dsDNA library, 0.1% formaldehyde crosslink after washing; high values mean tight binding
# Details in all cases: protein: recombinant; tags: N-terminal GST; dsDNA, one strand shown
# [1] = biological target: T1, EHF (Homo sapiens, UniProt Q9NZC4 1-300)
# T1 sequence: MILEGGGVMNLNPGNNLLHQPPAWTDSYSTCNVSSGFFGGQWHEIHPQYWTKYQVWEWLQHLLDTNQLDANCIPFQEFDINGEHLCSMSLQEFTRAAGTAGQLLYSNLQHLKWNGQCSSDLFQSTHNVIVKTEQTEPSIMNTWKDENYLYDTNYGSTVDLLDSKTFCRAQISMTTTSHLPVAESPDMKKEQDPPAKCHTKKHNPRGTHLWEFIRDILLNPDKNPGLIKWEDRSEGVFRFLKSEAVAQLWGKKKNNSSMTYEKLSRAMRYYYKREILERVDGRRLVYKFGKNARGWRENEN
# In short: (§1)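 Human transcription factors were made in yeast as GST fusions, captured on glutathione beads and barcoded with DNA. With a tag-only sample included, the pool was incubated with 200 nmole of a random double-stranded 16-mer DNA library in Tris/NaCl/DTT/glycerol buffer at room temperature for 30 min, then crosslinked with 0.1% formaldehyde after washing, ligated by proximity, amplified and sequenced. For binding signal, each hexamer's read frequency for a factor is divided by its frequency for the tag-only sample.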
# [2] = biological target: T2, SPIC (Homo sapiens, UniProt Q8N5J4 1-248)
# T2 sequence: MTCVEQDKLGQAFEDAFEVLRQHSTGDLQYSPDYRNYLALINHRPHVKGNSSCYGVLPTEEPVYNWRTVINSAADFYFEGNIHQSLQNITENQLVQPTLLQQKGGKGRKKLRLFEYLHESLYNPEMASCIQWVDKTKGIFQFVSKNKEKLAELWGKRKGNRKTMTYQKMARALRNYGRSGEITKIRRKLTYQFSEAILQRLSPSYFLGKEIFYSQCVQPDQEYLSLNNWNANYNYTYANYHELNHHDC
# In short: as §1
# [3] = biological target: T3, ELF3 (Homo sapiens, UniProt P78545 1-371)
# T3 sequence: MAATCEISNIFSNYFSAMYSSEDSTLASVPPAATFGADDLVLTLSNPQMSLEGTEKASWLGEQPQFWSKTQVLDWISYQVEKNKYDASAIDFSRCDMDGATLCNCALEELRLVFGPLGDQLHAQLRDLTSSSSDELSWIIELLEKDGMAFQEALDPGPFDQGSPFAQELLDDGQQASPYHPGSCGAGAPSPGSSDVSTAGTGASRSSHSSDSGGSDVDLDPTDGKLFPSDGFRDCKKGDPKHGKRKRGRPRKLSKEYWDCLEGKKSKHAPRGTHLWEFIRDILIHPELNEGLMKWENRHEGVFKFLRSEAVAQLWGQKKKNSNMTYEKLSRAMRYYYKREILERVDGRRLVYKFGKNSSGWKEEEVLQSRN
# In short: as §1
# [4] = biological target: T4, ELK4 (Homo sapiens, UniProt P28324-2 1-405)
# T4 sequence: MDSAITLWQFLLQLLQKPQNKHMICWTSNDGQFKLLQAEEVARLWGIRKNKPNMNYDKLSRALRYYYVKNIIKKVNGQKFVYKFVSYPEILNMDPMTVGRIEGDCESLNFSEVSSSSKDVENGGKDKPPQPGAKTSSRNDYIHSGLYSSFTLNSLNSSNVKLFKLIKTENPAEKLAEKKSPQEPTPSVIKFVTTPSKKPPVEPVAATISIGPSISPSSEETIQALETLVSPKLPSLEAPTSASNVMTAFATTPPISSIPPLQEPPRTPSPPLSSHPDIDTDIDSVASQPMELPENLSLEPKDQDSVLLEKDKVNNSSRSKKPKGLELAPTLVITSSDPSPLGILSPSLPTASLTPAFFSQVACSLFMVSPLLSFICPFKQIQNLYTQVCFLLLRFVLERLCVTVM
# In short: as §1
# [5] = biological target: T5, ETV2 (Homo sapiens, UniProt O00321 1-342)
# T5 sequence: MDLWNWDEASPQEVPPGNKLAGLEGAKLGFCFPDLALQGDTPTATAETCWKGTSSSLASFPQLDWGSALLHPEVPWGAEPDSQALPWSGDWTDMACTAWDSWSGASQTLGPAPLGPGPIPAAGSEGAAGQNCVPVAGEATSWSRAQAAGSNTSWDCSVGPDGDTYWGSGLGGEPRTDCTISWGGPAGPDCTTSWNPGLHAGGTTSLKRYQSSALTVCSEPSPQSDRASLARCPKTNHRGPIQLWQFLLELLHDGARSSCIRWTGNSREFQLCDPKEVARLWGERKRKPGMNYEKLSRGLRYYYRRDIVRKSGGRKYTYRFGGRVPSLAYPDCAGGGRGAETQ
# In short: as §1
# [6] = biological target: T6, ERF (Homo sapiens, UniProt P50548 1-548)
# T6 sequence: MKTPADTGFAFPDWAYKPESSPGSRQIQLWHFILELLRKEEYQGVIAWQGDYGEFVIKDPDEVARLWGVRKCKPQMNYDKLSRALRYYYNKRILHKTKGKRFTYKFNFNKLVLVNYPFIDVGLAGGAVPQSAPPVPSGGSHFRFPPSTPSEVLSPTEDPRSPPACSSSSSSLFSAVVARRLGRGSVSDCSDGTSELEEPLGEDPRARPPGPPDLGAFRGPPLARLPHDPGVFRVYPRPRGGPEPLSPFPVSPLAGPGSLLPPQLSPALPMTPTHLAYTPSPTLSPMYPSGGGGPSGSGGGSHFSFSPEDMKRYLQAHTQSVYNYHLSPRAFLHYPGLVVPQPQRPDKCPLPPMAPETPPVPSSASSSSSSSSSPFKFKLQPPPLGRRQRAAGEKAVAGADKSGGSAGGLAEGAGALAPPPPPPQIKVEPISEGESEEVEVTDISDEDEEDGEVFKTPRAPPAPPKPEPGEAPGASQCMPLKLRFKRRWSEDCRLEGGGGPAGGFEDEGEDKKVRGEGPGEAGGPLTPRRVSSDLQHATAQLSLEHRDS
# In short: as §1
# [7] = biological target: T7, SPDEF (Homo sapiens, UniProt O95238 1-335)
# T7 sequence: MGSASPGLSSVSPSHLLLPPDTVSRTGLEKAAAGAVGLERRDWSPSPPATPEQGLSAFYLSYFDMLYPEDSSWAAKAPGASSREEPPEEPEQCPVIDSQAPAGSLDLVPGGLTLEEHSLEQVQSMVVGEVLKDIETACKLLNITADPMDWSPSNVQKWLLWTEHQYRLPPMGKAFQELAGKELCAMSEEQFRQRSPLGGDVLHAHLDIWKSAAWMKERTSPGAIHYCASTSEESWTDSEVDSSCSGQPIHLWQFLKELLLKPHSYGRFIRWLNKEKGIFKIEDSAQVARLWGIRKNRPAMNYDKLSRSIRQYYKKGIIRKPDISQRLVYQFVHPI
# In short: as §1
# [8] = biological target: T8, ETV7 (Homo sapiens, UniProt Q9Y603 1-341)
# T8 sequence: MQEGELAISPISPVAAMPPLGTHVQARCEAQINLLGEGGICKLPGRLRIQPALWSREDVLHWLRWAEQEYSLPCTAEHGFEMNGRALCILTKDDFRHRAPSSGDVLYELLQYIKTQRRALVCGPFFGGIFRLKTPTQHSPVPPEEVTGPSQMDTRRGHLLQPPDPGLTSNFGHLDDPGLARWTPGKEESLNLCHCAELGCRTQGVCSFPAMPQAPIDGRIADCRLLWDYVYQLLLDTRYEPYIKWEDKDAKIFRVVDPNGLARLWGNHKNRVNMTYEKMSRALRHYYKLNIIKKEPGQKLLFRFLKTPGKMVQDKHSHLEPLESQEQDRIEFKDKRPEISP
# In short: as §1
# [9] = biological target: T9, ETV3L (Homo sapiens, UniProt Q6ZN32 1-361)
# T9 sequence: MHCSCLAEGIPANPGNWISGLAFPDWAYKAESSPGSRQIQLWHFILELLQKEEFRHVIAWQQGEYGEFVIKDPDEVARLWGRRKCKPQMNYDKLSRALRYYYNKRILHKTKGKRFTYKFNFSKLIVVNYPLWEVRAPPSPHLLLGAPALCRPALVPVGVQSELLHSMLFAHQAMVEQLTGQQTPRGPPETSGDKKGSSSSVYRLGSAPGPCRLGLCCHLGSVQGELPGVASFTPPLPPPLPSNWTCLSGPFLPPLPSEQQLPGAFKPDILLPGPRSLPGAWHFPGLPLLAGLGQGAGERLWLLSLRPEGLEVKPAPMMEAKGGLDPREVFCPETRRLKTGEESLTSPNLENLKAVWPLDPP
# In short: as §1
# [10] = biological target: T10, ETV3 (Homo sapiens, UniProt P41162-2 1-143)
# T10 sequence: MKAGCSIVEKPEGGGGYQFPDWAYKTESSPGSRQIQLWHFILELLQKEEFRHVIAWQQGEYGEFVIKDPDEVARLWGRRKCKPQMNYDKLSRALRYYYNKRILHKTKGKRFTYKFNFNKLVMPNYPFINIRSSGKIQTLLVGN
# In short: as §1
# [11] = biological target: ELF1 (Homo sapiens, UniProt P32519 1-619)
# Sequence of ELF1 (P32519 whole entry): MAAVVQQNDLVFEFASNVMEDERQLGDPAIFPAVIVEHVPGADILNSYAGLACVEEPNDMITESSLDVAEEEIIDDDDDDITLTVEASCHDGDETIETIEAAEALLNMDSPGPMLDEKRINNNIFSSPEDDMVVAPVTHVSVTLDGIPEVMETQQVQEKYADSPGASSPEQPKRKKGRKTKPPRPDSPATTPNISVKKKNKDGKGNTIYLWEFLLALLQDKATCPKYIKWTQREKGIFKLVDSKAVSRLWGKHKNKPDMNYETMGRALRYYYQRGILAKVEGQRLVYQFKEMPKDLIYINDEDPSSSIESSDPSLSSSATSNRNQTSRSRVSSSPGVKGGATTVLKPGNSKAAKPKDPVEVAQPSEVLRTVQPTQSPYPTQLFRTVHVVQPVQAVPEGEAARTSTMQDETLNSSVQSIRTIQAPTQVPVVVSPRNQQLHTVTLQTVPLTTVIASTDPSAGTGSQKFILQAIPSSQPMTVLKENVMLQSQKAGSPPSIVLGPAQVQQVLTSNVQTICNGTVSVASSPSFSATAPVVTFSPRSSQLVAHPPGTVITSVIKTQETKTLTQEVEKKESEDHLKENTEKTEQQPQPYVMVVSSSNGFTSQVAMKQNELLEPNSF
# In short: as §1
sequence,measurement,setting,value
AGATAC,binding signal,[1],"1 fold enrichment (6-mer frequency, TF over GST control)"
same,binding signal,[2],"1.05 fold enrichment (6-mer frequency, TF over GST control)"
same,binding signal,[3],"1.01 fold enrichment (6-mer frequency, TF over GST control)"
CGACAG,binding signal,[2],"1.01 fold enrichment (6-mer frequency, TF over GST control)"
same,binding signal,[4],"1.03 fold enrichment (6-mer frequency, TF over GST control)"
same,binding signal,[5],"1.07 fold enrichment (6-mer frequency, TF over GST control)"
same,binding signal,[6],"1.07 fold enrichment (6-mer frequency, TF over GST control)"
same,binding signal,[7],"1.01 fold enrichment (6-mer frequency, TF over GST control)"
same,binding signal,[8],"1.08 fold enrichment (6-mer frequency, TF over GST control)"
GCCATC,binding signal,[2],"1.17 fold enrichment (6-mer frequency, TF over GST control)"
same,binding signal,[9],"1.03 fold enrichment (6-mer frequency, TF over GST control)"
CGCAAT,binding signal,[2],"1.01 fold enrichment (6-mer frequency, TF over GST control)"
same,binding signal,[5],"1.04 fold enrichment (6-mer frequency, TF over GST control)"
same,binding signal,[10],"1.01 fold enrichment (6-mer frequency, TF over GST control)"
CGCTGT,binding signal,[11],"1.01 fold enrichment (6-mer frequency, TF over GST control)"
same,binding signal,[2],"1.1 fold enrichment (6-mer frequency, TF over GST control)"
same,binding signal,[4],"1.04 fold enrichment (6-mer frequency, TF over GST control)"
same,binding signal,[5],"1.01 fold enrichment (6-mer frequency, TF over GST control)"
same,binding signal,[6],"1.12 fold enrichment (6-mer frequency, TF over GST control)"

# — article PMC7862700, “An all-to-all approach to the identification of sequence-specific readers for epigenetic DNA modifications on cytosine”
